Records with an inconclusive call do not appear. A call without a number means that no potency is given here. Active and inactive are the calls of the source. The call rests on the fitted dose curve; in most records, active means well fitted curve in the direction sought with a large enough effect in the repeat runs; inconclusive means weak or mixed curves; inactive means no such curve, though single readings can be large; an effect the other way counts as inactive or inconclusive.
Potency means the concentration at half of the fitted maximal effect.

One test is described as follows: qHTS assay for identifying genotoxic compounds that show differential cytotoxicity against isogenic chicken DT40 cell lines with known DNA damage response pathways - Rev3 mutant cell line (AID 743014). Further: nearly all actives have a fitted effect of over 55% in size. As to conditions: chicken DT40 Rev3-/- viability, CellTiter-Glo, 40 h; series mostly up to 68.4 µM. In general terms: qHTS replaces the single test concentration by a dilution series.
Take `CC(C)=CCN1CC[C@]2(C)c3cc(O)ccc3C[C@H]1[C@H]2C`: the Potency was 27.3 µM (active).

On to `CN[C@@]1(c2ccccc2Cl)CCCCC1=O`, for which the Potency entry is “inactive”.

`CCNC1(c2cccs2)CCCCC1=O` (stereo not drawn): the Potency entry is “inactive”.

As to `CCC1(c2ccccc2)C(=O)NC(=O)N(C)C1=O` (stereo not drawn), the Potency entry is “inactive”.

For the compound `COc1cc([C@@H]2c3cc4c(cc3[C@@H](O)[C@H]3COC(=O)[C@H]23)OCO4)cc(OC)c1O`, the Potency is 0.266 µM (active).

Turning to `CNC(C)Cc1ccccc1` (stereo not drawn), the Potency entry was “inactive”.

Consider `CN[C@@H](C)Cc1ccccc1`, for which the Potency entry was “inactive”.

For the compound `CCCCNC(C)(C)[P+](=O)O`, the Potency entry is “inactive”.

For the compound `O=C1C[C@@H]2OCC=C3CN4CC[C@]56c7ccccc7N1[C@H]5[C@H]2[C@H]3C[C@H]46` (tested in a mixture with another compound), the Potency result was “inactive”.

Take `O=c1ccc2cc(O[C@@H]3O[C@H](CO)[C@@H](O)[C@H](O)[C@H]3O)c(O)cc2o1`: the Potency entry is “inactive”.

On to `C/C=C(\CC)C(=O)NC(N)=O`, for which the Potency result was “inactive”.

For the compound `C[C@]12CCC(=O)C[C@@H]1CC[C@@H]1[C@@H]2CC[C@@]2(C)[C@H]1CC[C@]2(C)O`, the Potency entry is “inactive”.

`Cc1nnc2n1-c1ccc(Cl)cc1C(c1ccccc1)=NC2`: the Potency result is “inactive”.

`N#CC(C#N)=Cc1cc(O)c(O)c(O)c1`: the Potency is 26.6 µM (active).

Take `CCCSc1cc(OC)c(CCN)cc1OC`: the Potency is 0.258 µM (active).

Take `O=C(O)CCCO`: the Potency entry was “inactive”.

With `Oc1ccc2c3c1O[C@H]1[C@@H](O)C=C[C@H]4[C@H](C2)NCC[C@@]341`, the Potency result is “inactive”.

Consider `O=P1(N(CCCl)CCCl)NC(OO)CCO1` (stereo not drawn), for which the Potency is 13.3 µM (active).

For `CCc1cc(OC)c(C[C@@H](C)N)cc1OC`, the Potency is 63.6 µM (active).

Regarding `CC(C)[C@H]1C(=O)N2CCC[C@H]2[C@]2(O)O[C@](NC(=O)[C@@H]3C[C@@H]4c5cccc6[nH]cc(c56)C[C@H]4N(C)C3)(C(C)C)C(=O)N12`, the Potency was 29.8 µM (active).

As for `C[C@]12CC[C@H]3[C@@H](CCC4=C(Cl)C(=O)CC[C@@]43C)[C@@H]1CC[C@@H]2O`, the Potency was 9.44 µM (active).

Take `C[C@@H]1[C@@H]2Cc3ccc(O)cc3[C@@]1(C)CCN2CC1CC1`: the Potency entry was “inactive”.

As for `CC(C)C[C@H]1C(=O)N2CCC[C@H]2[C@]2(O)O[C@](NC(=O)[C@@H]3C[C@@H]4c5cccc6[nH]cc(c56)C[C@H]4N(C)C3)(C(C)C)C(=O)N12`, the Potency is 23.7 µM (active).

For `[H+].[H+].[Hg+2].[O-]B([O-])[O-].[c-]1ccccc1`, the Potency was 0.531 µM (active).

For the compound `c1ccc2c(c1)Sc1ccccc1N2C[C@@H]1CN2CCC1CC2`, the Potency result is “inactive”.

For the compound `C[C@@H](Cc1ccccc1)NCCC(c1ccccc1)c1ccccc1`, the Potency is 5.07 µM (active).

As to `CC[C@H]1[C@@H]2C[C@H]3[C@@H]4N(C)c5ccccc5[C@]45C[C@@H](C2[C@H]5O)N3[C@@H]1O` (stereo partly drawn), the Potency result is “inactive”.

As for `CC(N)Cc1ccc2c(c1)OCO2` (stereo not drawn), the Potency entry was “inactive”.

In the case of `CN[C@]1(c2ccccc2Cl)CCCCC1=O`, the Potency entry is “inactive”.

Regarding `C[C@]12CC[C@@H]3c4ccc(OC(=O)N(CCCl)CCCl)cc4CC[C@H]3[C@@H]1CC[C@@H]2OP(=O)(O)O`, the Potency result was “inactive”.

A further test in a line: qHTS assay for identifying genotoxic compounds that show differential cytotoxicity against isogenic chicken DT40 cell lines with known DNA damage response pathways - Rad54/Ku70 mutant cell line (AID 743015). Further: nearly all actives have a fitted effect of over 60% in size. The following applies: DT40 Rad54/Ku70 mutant viability, CellTiter-Glo, 40 h; series mostly up to 66.8 µM.
For the compound `CC(C)=CCN1CC[C@]2(C)c3cc(O)ccc3C[C@H]1[C@H]2C`, the Potency was 27.3 µM (active).

For `CN[C@@]1(c2ccccc2Cl)CCCCC1=O`, the Potency entry was “inactive”.

Take `CCNC1(c2cccs2)CCCCC1=O` (stereo not drawn): the Potency entry was “inactive”.

Turning to `CCC1(c2ccccc2)C(=O)NC(=O)N(C)C1=O` (stereo not drawn), the Potency result was “inactive”.

As for `COc1cc([C@@H]2c3cc4c(cc3[C@@H](O)[C@H]3COC(=O)[C@H]23)OCO4)cc(OC)c1O`, the Potency was 0.266 µM (active).

For the compound `CN1CC[C@@]23CCCC[C@@H]2[C@@H]1Cc1ccc(O)cc13`, the Potency result was “inactive”.

As for `CNC(C)Cc1ccccc1` (stereo not drawn), the Potency result is “inactive”.

For `CN[C@@H](C)Cc1ccccc1`, the Potency entry was “inactive”.

Take `CCCCNC(C)(C)[P+](=O)O`: the Potency result is “inactive”.

Consider `O=C1C[C@@H]2OCC=C3CN4CC[C@]56c7ccccc7N1[C@H]5[C@H]2[C@H]3C[C@H]46` (tested in a mixture with another compound), for which the Potency result is “inactive”.

As for `O=c1ccc2cc(O[C@@H]3O[C@H](CO)[C@@H](O)[C@H](O)[C@H]3O)c(O)cc2o1`, the Potency result is “inactive”.

`C/C=C(\CC)C(=O)NC(N)=O`: the Potency entry was “inactive”.

With `C[C@]12CCC(=O)C[C@@H]1CC[C@@H]1[C@@H]2CC[C@@]2(C)[C@H]1CC[C@]2(C)O`, the Potency entry was “inactive”.

With `N#CC(C#N)=Cc1cc(O)c(O)c(O)c1`, the Potency is 21.1 µM (active).

Turning to `CCCSc1cc(OC)c(CCN)cc1OC`, the Potency is 0.258 µM (active).

Take `O=C(O)CCCO`: the Potency result is “inactive”.

For the compound `Oc1ccc2c3c1O[C@H]1[C@@H](O)C=C[C@H]4[C@H](C2)NCC[C@@]341`, the Potency result was “inactive”.

In the case of `O=P1(N(CCCl)CCCl)NC(OO)CCO1` (stereo not drawn), the Potency result is “inactive”.

For `COC(=O)[C@H]1[C@@H](OC(=O)c2ccccc2)C[C@@H]2CC[C@H]1N2C`, the Potency entry is “inactive”.

For the compound `C=C[C@H]1CN2CC[C@H]1C[C@H]2[C@H](OC(=O)OCC)c1ccnc2ccc(OC)cc12`, the Potency entry is “inactive”.

Regarding `CCc1cc(OC)c(C[C@@H](C)N)cc1OC`, the Potency is 71.4 µM (active).

Regarding `CC(C)[C@H]1C(=O)N2CCC[C@H]2[C@]2(O)O[C@](NC(=O)[C@@H]3C[C@@H]4c5cccc6[nH]cc(c56)C[C@H]4N(C)C3)(C(C)C)C(=O)N12`, the Potency was 26.6 µM (active).

Regarding `C[C@]12CC[C@H]3[C@@H](CCC4=C(Cl)C(=O)CC[C@@]43C)[C@@H]1CC[C@@H]2O`, the Potency is 23.7 µM (active).

`C[C@@H]1[C@@H]2Cc3ccc(O)cc3[C@@]1(C)CCN2CC1CC1`: the Potency entry was “inactive”.

Regarding `CC(C)C[C@H]1C(=O)N2CCC[C@H]2[C@]2(O)O[C@](NC(=O)[C@@H]3C[C@@H]4c5cccc6[nH]cc(c56)C[C@H]4N(C)C3)(C(C)C)C(=O)N12`, the Potency was 29.8 µM (active).

`[H+].[H+].[Hg+2].[O-]B([O-])[O-].[c-]1ccccc1`: the Potency was 0.335 µM (active).

For the compound `c1ccc2c(c1)Sc1ccccc1N2C[C@@H]1CN2CCC1CC2`, the Potency result was “inactive”.

For the compound `C[C@@H](Cc1ccccc1)NCCC(c1ccccc1)c1ccccc1`, the Potency is 7.17 µM (active).

On to `CC[C@H]1[C@@H]2C[C@H]3[C@@H]4N(C)c5ccccc5[C@]45C[C@@H](C2[C@H]5O)N3[C@@H]1O` (stereo partly drawn), for which the Potency result is “inactive”.

As for `CC(N)Cc1ccc2c(c1)OCO2` (stereo not drawn), the Potency entry was “inactive”.

Take `CN[C@]1(c2ccccc2Cl)CCCCC1=O`: the Potency result is “inactive”.

For `C[C@]12CC[C@@H]3c4ccc(OC(=O)N(CCCl)CCCl)cc4CC[C@H]3[C@@H]1CC[C@@H]2OP(=O)(O)O`, the Potency result is “inactive”.

As to `CC(=O)[C@@]1(O)CC[C@H]2[C@@H]3CCC4=CC(=O)CC[C@]4(C)C3(F)[C@@H](O)C[C@@]21C` (stereo partly drawn), the Potency result was “inactive”.
